# Results filed as inconclusive are left out. Entries that show only a call come without a potency. The source made the active and inactive calls. Calls come from the whole dose curve; as a rule, active = well fitted inhibition curve with a large enough effect; inconclusive = small, poorly fitted or top-dose-only effect; inactive = flat fitted curve, though single readings scatter.
# Target: Calcium and integrin-binding protein 1 (Homo sapiens) (UniProt Q99828)
# Test: Primary qHTS for Identification of Calcium Integrin Binding Protein 1 (CIB1) Competitor (AID 1508620); note: top concentration of the series differs between compounds
# Details: CIB1-GST / FITC-alphaIIb peptide fluorescence polarization; series mostly up to 114 µM
# Outline: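 Fluorescence polarization competition: GST-tagged CIB1 (1 uM final) preincubated with compound 15 min at room temperature, then FITC-labelled alphaIIb peptide (100 nM final) added. After 15 min at room temperature, polarization read at Ex 480/Em 540.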
# Chain of Calcium and integrin-binding protein 1 (Homo sapiens) (Q99828 whole entry, looked up): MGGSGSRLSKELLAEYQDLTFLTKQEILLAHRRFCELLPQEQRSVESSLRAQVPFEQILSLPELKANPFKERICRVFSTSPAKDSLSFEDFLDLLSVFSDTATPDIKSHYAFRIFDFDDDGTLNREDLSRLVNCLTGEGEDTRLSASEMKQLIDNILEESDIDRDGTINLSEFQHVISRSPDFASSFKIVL
row,Compound,Potency
1,CC/C(C)=C/C(=O)OC1C(OC2(C)CCC3C(C4C(C)CCC42)C3(C)C)OC(C)C(O)C1O (centres undefined),inactive
2,COc1ccc(S(=O)(=O)n2cnc3cc(C)c(C)cc32)cc1,inactive
3,COC1CC(=O)C23C(=O)NC(Cc4c[nH]c5ccccc45)C2C(C)C2(C)OC2C3/C=C/CC(C)CC1O (centres undefined),inactive
4,CC1(C)CCCC2(C)C1C(OC(=O)/C=C/C=C/C=O)C=C1COC(=O)C12O (centres undefined),inactive
5,CCc1c(Cl)c(O)c(Cl)c(O)c1C(=O)O[C@H]1[C@H](O)[C@H](OC)[C@H](OC/C2=C\C=C\C[C@H](O)/C(C)=C\[C@H](CC)[C@@H](O[C@@H]3OC(C)(C)[C@@H](OC(=O)C(C)C)[C@H](O)[C@@H]3O)/C(C)=C/C(C)=C/C[C@@H]([C@@H](C)O)OC2=O)O[C@@H]1C,inactive
6,CCC(C)C(=O)O[C@H]1[C@@H](OC(=O)c2ccoc2)C[C@](C)(O)[C@]23OC(C)(C)[C@H](C[C@H](OC(=O)c4ccoc4)[C@]12COC(C)=O)[C@H]3OC(C)=O (some centres undefined),inactive
7,COc1cc2c(cc1OC)CN(C(=O)/C=C/c1c(-c3ccccc3)n(C)c3ncccc13)CC2,inactive
8,CC(C)=CCC[C@](C)(O[C@@H]1O[C@H](CO[C@@H]2OC[C@@H](O)[C@H](O)[C@H]2O)[C@@H](O)[C@H](O)[C@H]1O)[C@H]1CC[C@]2(C)[C@@H]1[C@H](O)C[C@@H]1[C@@]3(C)CC[C@H](O[C@@H]4O[C@H](CO)[C@@H](O)[C@H](O)[C@H]4O)C(C)(C)[C@@H]3CC[C@]12C,inactive
9,C=C[C@](C)(O)CC[C@H]1C(C)=CC(=O)[C@H]2C(C)(C)CCC[C@]12C,inactive
10,O=S(=O)(Nc1ccccc1N1CCCCC1)c1ccc(Cl)s1,inactive
11,CC[C@H](C)/C=C(C)/C=C/C1=CC2=CC(=O)[C@]3(C)OC(=O)[C@@H](C(C)=O)[C@@H]3C2=CO1,inactive
12,CCCCCCCCC(=O)N[C@H](CN1CCCC1)[C@H](O)c1ccc2c(c1)OCCO2,inactive
13,CC1(C)CC[C@]2(C(=O)O[C@@H]3O[C@H](CO)[C@@H](O)[C@H](O)[C@H]3O)CC[C@]3(C)C(=CCC4[C@@]5(C)CC[C@H](O[C@@H]6O[C@H](C(=O)O)[C@H](O)[C@H](O)[C@H]6O)C(C)(C)C5CC[C@]43C)[C@@H]2C1 (some centres undefined),inactive
14,CC(OC1OCCN(Cc2n[nH]c(=O)[nH]2)C1c1ccc(F)cc1)c1cc(C(F)(F)F)cc(C(F)(F)F)c1 (centres undefined),inactive
15,C=C1C(=O)OC2C1CCC1(C)C(O)CCC(=C)C21 (centres undefined),inactive
16,C=C1C(=O)O[C@@H]2C[C@H](C)[C@@H]3CC(=O)[C@H](O)[C@@]3(C)C[C@H]12,inactive
17,COc1cc(/C=C2\CCCN([C@@H](C)c3ccc(F)cc3)C2=O)ccc1-n1cnc(C)c1,inactive
18,OC1(CN2CCC(COc3noc4cccc(O[C@@H]5CCOC5)c34)CC2)CCOCC1,inactive
19,CCn1c(N)c(C(=O)NC)c(=O)c2ccc(C#CC(C)(O)COC)nc21 (centres undefined),inactive
20,Cc1ccnc(NC(=O)C(C)c2cccc(C(=O)c3ccccc3)c2)c1 (centres undefined),inactive

row,Compound,Potency
1,C/C=C(\C)C(=O)OC1C(C)C2(O)C(C=C(CO)CC3(O)C(=O)C(C)=CC32)C2C(C)(C)C12OC(=O)C(C)C (centres undefined),inactive
2,COc1cc2c(NC3CCN(C(C)C)CC3)nc(N3CCC(F)(F)CC3)nc2cc1OCCCN1CCCC1,inactive
3,COc1cccc(-c2cn(-c3ccc(CCN4CCC(O)CC4)cc3)c3ncnc(N)c23)c1,inactive
4,C/C=C(\C)C(=O)OC1C[C@@]2(COC(C)=O)O[C@H]2/C=C\[C@@]2(C)O[C@@H]2[C@H]2OC(=O)C(COC(C)=O)=C12 (some centres undefined),inactive
5,c1cc(-c2cnn3cc(-c4ccc(N5CCNCC5)cc4)cnc23)c2cccnc2c1,inactive
6,C=C[C@@]12COC(=O)C(=C)[C@@H]1[C@@H](O)[C@H](C(=C)C(=O)OC)[C@@H](O)C2,inactive
7,COCCNCc1ccc(-c2cc3nccc(Oc4ccc(NC(=O)C5(C(=O)Nc6ccc(F)cc6)CC5)cc4F)c3s2)nc1,inactive
8,Cc1c(OCc2cccc(-c3ccc(C(=O)O)cc3)c2)cc2c(c1C)C(=O)C(C1CCCC1)C2 (centres undefined),inactive
9,C/C1=C\[C@@H](C)C[C@@H](C)[C@@H](Cc2cnco2)OC(=O)/C(C)=C/[C@@H](C)C[C@@H](C)[C@@H](Cc2cnco2)OC1=O,inactive
10,C=C[C@@]1(C)CCC2C(=CCC3[C@]2(C)CCC[C@@]3(C)C(=O)O)C1 (some centres undefined),inactive
11,COc1ccc(NC(=O)C2C[C@H](C)CC[C@H]2C(C)C)cc1 (some centres undefined),inactive
12,CC(C)=CCCC1(C)C2CCC1(C)C(O)C2 (centres undefined),inactive
13,COc1cc(C(=O)O)ccc1NC(=O)C1NC(CC(C)(C)C)C(C#N)(c2ccc(Cl)cc2F)C1c1cccc(Cl)c1F (centres undefined),inactive
14,CCN(CC)CCCCCCNc1cc(OC)cc2c(C)ccnc12,inactive
15,CC(C)c1cc(-c2ccc(F)c3ccccc23)nc(N)n1,inactive
16,C[C@@H]1CC[C@@]23CC[C@]4(C)[C@@](C=CC5[C@@]6(C)CC[C@H](O)C(C)(C)C6CC[C@]54C)(OC2=O)C3[C@H]1C (some centres undefined),inactive
17,CC/C=C\CC1C(=O)C=CC1(CCCCC1CCC(=O)O1)OC(C)=O (centres undefined),inactive
18,CCNC(=O)Nc1ccc(-c2nc3c(c(N4CCOCC4C)n2)CCN(C2COC2)C3)cc1 (centres undefined),inactive
19,CC(=O)O[C@H]1[C@@]2(O)C[C@H](C)[C@H](OC(=O)c3ccccc3)[C@@H]2[C@@H](OC(=O)CO)[C@]2(OC(C)=O)C[C@H]3C(=O)C(C)(C)C[C@@H]3[C@@]1(C)[C@H]2OC(C)=O,inactive

# Reference: PubChem BioAssay (NCATS)
